“And” between values parts separate entries of the source, which are not always exact repeats. Equal values may be shown once. Results filed as inconclusive are left out. The source made the active and inactive calls. How the source made its calls, unless noted: active means hit-call score of the fitted dose curve at least 0.9, where 1 is the maximum; inactive means score below 0.9.
Tests used:
[1] = CCTE_Shafer_MEA_acute_per_network_burst_spike_number_std: CCTE's Neural Acute Assay for Standard Deviation of Number of Spikes in a Network Burst, Shafer Lab (AID 2284020);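 further: fitted for decrease in spike-number SD versus DMSO so actives lower it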
Summary of the method: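 Rat primary cortical neurons on 48-well MEA (16 electrodes/well), treated DIV 13 or 15 at 0.03-40 uM, ≥3 wells per compound. 40 min recordings at 37 C before and after dosing; value is percent change in network-burst spike-number SD, negative direction vs DMSO.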

[2] = CCTE_Shafer_MEA_acute_per_network_burst_electrodes_number_mean: CCTE's Neural Acute Assay for Mean Number of Electrodes in a Network Burst, Shafer Lab (AID 2284021);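 further: curves fitted for decreases only so hits reduce electrodes per burst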
Summary of the method: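 Percent change from baseline in average electrode count per network burst, rat cortical cultures on 48-well MEAs; 40-min recordings each side of exposure, DIV 13 or 15; threshold 8x rms noise; DMSO as negative control.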

[3] = CCTE_Shafer_MEA_acute_network_burst_percentage: CCTE's Neural Acute Assay for Percentage of Network Bursts, Shafer Lab (AID 2284022);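 further: curves fitted for loss so actives lower network burst percentage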
Summary of the method: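 On DIV 13 or 15, at least three wells of rat cortical neurons per compound are dosed at 0.03-40 uM. Spontaneous firing is detected at 8x rms noise for 40 min before and after dosing at 37 C. The percent change in network-burst spike share is reported.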

[4] = CCTE_Shafer_MEA_acute_cross_correlation_area: CCTE's Neural Acute Assay for Area of Cross Correlation, Shafer Lab (AID 2284024);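 further: area under pooled inter-electrode spike cross-correlation near zero lag as percent change from own baseline; curves fitted for loss of cross-correlation area so actives lower synchrony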
Summary of the method: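 Extracellular recordings from cultured rat cortical neurons measure network synchrony as cross-correlation area; each well's post-compound value (0.03-40 uM, 40 min) is compared with its own 40 min baseline to give percent change.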

[5] = CCTE_Shafer_MEA_acute_cross_correlation_HWHM: CCTE's Neural Acute Assay for Cross Correlation at Half Width at Half Maximum, Shafer Lab (AID 2284026);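 further: percent change per well from pre-dose baseline in spike cross-correlogram half width; hits are a decrease in cross-correlogram half width relative to DMSO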;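 on outcome: spontaneous network firing of rat primary cortical neurons on multiwell microelectrode arrays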
Summary of the method: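 Percent change in cross-correlogram half width at half maximum, narrower meaning more synchrony, was derived per well from paired 40-min recordings before and during exposure to 0.03-40 uM compound in rat cortical cultures at 37 C.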

[6] = CCTE_Shafer_MEA_acute_synchrony_index: CCTE's Neural Acute Assay for Synchrony, Shafer Lab (AID 2284027);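 further: fitted for loss of signal so actives lower synchrony relative to DMSO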
Summary of the method: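 Readout is percent change in the unitless network synchrony index (0 low, 1 high) between a 40-min baseline and a 40-min recording in compound. Cultures were primary rat cortical neurons on MEAs, treated at 0.03-40 uM on DIV 13 or 15.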

[7] = CCTE_Shafer_MEA_dev_firing_rate_mean: CCTE's Neural Network Formation Assay for Mean Firing Rate, Shafer Lab (AID 2284031);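 further: AUC of well mean spike rate recorded on DIV 5 7 9 and 12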;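 on AC50: curve fitted for loss of firing so AC50 reflects decreased mean firing rate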
Summary of the method: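 Rat primary cortical neurons were seeded on multielectrode arrays and treated from plating through day 12, with redosing at each feed. Spontaneous spiking was recorded four times; mean firing rate AUC was fitted downward against DMSO.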

[8] = CCTE_Shafer_MEA_dev_per_burst_spike_percent: CCTE's Neural Network Formation Assay for Percent of Spikes in a Burst, Shafer Lab (AID 2284032);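 on AC50: fitted as a decrease in burst spike percentage below DMSO baseline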
Summary of the method: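 Rat primary cortical neurons on 16-electrode MEA wells, dosed from plating day 0 for 12 days with renewal on DIV 5 and 9; spikes-in-bursts percentage averaged over bursting electrodes, collapsed as AUC across days 5, 7, 9, 12; loss direction versus DMSO.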

[9] = CCTE_Deisenroth_AIME_384WELL_CTox_Active: Cytotoxicity Assessment (CTOX) in CCTE's 384-well Estrogen Receptor Transactivation Assay with AIME metabolic competence (metabolism positive), Deisenroth Lab (AID 2284037; active means hit-call score of the fitted dose curve at least 0.9, where 1 is the maximum;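 further: chemicals first conditioned 2 h by alginate-bound induced rat liver S9 before cells; activity means signal loss indicating cell death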)
Summary of the method: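 Chemicals pre-incubated 2 hours with alginate-immobilised phenobarbital/beta-naphthoflavone-induced male Sprague Dawley rat liver S9, then conditioned medium applied 24 hour to VM7Luc4E2 cells. Viability by fluorogenic protease substrate; 10-point series 0.002 - 200 uM.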

[10] = target: Estrogen receptor (Homo sapiens) (UniProt P03372); test: CCTE_Deisenroth_AIME_384WELL_LUC_Active: CCTE's 384-well Estrogen Receptor Transactivation Assay with AIME metabolic competence (ERTA luciferase; metabolism positive), Deisenroth Lab (AID 2284030; active means hit-call score of the fitted dose curve at least 0.9, where 1 is the maximum)
Summary of the method: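 Estrogenic luciferase signal in VM7Luc4E2 cells is measured at 24 hour, after chemicals have been preconditioned 2 hours with PB/BNF-induced rat hepatic S9 in alginate. Gain of signal is fitted relative to 17beta-estradiol, across 0.002 - 200 uM.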

Chain of Estrogen receptor (Homo sapiens) (P03372 whole entry, looked up): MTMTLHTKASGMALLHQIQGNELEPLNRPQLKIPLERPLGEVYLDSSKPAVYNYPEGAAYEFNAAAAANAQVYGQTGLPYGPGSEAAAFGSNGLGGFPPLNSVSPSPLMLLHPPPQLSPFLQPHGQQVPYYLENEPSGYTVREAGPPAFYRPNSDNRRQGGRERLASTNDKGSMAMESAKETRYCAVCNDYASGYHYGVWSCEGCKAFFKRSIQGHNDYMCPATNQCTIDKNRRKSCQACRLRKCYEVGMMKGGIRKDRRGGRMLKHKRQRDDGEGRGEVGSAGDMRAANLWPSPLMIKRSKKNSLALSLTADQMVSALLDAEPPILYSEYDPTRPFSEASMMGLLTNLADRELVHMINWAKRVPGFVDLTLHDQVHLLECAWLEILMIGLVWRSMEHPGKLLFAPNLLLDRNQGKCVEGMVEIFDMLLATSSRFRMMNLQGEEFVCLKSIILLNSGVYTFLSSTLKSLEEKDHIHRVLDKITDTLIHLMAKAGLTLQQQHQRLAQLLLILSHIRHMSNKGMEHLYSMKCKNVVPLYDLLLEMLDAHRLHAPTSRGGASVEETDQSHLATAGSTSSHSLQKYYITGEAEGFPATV

Structure (SMILES): COCCc1ccc(OCC(O)CNC(C)C)cc1 (stereo not given)
- outcome [1]: inactive
- outcome [2]: inactive
- outcome [3]: inactive
- outcome [4]: inactive
- outcome [5]: inactive
- outcome [6]: inactive
- outcome [7]: inactive
- outcome [8]: inactive

Structure (SMILES): CC(C)CC(C)CC(O)CC(C)C (stereo not given)
- outcome [9]: inactive

Structure (SMILES): CCNCCO
- outcome [9]: inactive

Structure (SMILES): CN(C)C(=S)SC(=S)N(C)C
- outcome [1]: inactive
- outcome [2]: inactive
- AC50 [3]: 3.39 µM (active)
- outcome [4]: inactive
- outcome [5]: inactive
- outcome [6]: inactive

Structure (SMILES): CCC(=O)O[C@@H]1C[C@H]2CC[C@]1(C)C2(C)C
- outcome [9]: inactive

Structure (SMILES): Oc1c(Cl)cc(Cl)c(Cl)c1Cc1c(O)c(Cl)cc(Cl)c1Cl
- AC50 [1]: 0.153 µM (active)
- AC50 [2]: 0.54 µM (active)
- AC50 [3]: 0.454 µM (active)
- AC50 [4]: 0.127 µM (active)
- outcome [5]: inactive
- AC50 [6]: 0.203 µM (active)
- AC50 [7]: 894 nM (active) and 1.28 µM (active)
- AC50 [8]: 1.16 µM (active) and 954 nM (active)

Structure (SMILES): CC1(C)CCC[C@]2(C)[C@H]3CCO[C@]3(C)CC[C@@H]12
- outcome [1]: inactive
- outcome [2]: inactive
- outcome [3]: inactive
- outcome [4]: inactive
- outcome [5]: inactive
- outcome [6]: inactive

Structure (SMILES): Oc1ccc2cc(SSc3ccc4cc(O)ccc4c3)ccc2c1
- outcome [9]: inactive

Structure (SMILES): O=C(CC(=O)c1ccccc1)c1ccccc1
- outcome [9]: inactive

Structure (SMILES): CCCCCCCCCCCC(=O)OCC(O)CO (stereo not given)
- outcome [10]: inactive
- AC50 [9]: 0.0666 µM (active)

Structure (SMILES): COc1ccccc1N=Nc1c(S(=O)(=O)O)cc2cc(S(=O)(=O)O)cc(NC(C)=O)c2c1O
- outcome [9]: inactive

Structure (SMILES): CCCCC(CC)COC(=O)c1ccc(O)cc1 (stereo not given)
- outcome [9]: inactive

Structure (SMILES): O=C(Nc1ccc2c(O)c(N=Nc3ccc(N=Nc4ccc(S(=O)(=O)O)cc4)cc3)c(S(=O)(=O)O)cc2c1)c1ccccc1
- outcome [1]: inactive
- outcome [2]: inactive
- outcome [3]: inactive
- outcome [4]: inactive
- outcome [5]: inactive
- AC50 [6]: 15 µM (active)

Structure (SMILES): CCCCCCCCC=CCCCCCCCC1=NCCN1CCO
- outcome [9]: inactive

Structure (SMILES): Nc1ccc2cc(S(=O)(=O)O)cc(O)c2c1N=Nc1ccccc1C(F)(F)F
- AC50 [9]: 46.4 µM (active)

Structure (SMILES): CS(=O)(=O)OCCCCOS(C)(=O)=O
- outcome [10]: inactive
- outcome [7]: inactive
- outcome [8]: inactive

Structure (SMILES): O=[N+]([O-])c1ccc(O)cc1C(F)(F)F
- AC50 [9]: 62.2 µM (active)

Structure (SMILES): CCCCCCC(C)(C)S
- outcome [9]: inactive

Structure (SMILES): CCCCCCCCCCCCCCN(CCO)CCO
- outcome [9]: inactive

Structure (SMILES): O=P(O)(O)O
- outcome [9]: inactive

Structure (SMILES): CS(C)=O
- outcome [9]: inactive

Structure (SMILES): OCc1cccc(Oc2ccccc2)c1
- outcome [9]: inactive

Structure (SMILES): CCCCCCC(CO)CCCC (stereo not given)
- outcome [1]: inactive
- AC50 [2]: 0.0774 µM (active)
- outcome [3]: inactive
- outcome [4]: inactive
- AC50 [5]: 4.38 µM (active)
- AC50 [6]: 4.68 µM (active)

Structure (SMILES): CCCCC(CC)COC(C)=O (stereo not given)
- outcome [9]: inactive

Structure (SMILES): CCOC(=O)C(C#N)=C(c1ccccc1)c1ccccc1
- outcome [1]: inactive
- outcome [2]: inactive
- outcome [3]: inactive
- outcome [4]: inactive
- outcome [5]: inactive
- outcome [6]: inactive

Structure (SMILES): Clc1ccc(C(c2ccccc2Cl)C(Cl)Cl)cc1 (stereo not given)
- AC50 [9]: 100 µM (active)

Structure (SMILES): CCCCCCCCSCCO
- outcome [9]: inactive

Structure (SMILES): CN(C)CCOC(C)(c1ccccc1)c1ccccn1 (stereo not given)
- outcome [7]: inactive
- outcome [8]: inactive

Structure (SMILES): O=C1NC2NC(=O)NC2N1 (stereo not given)
- outcome [9]: inactive

Structure (SMILES): O=C1OC(=O)c2c(Cl)c(Cl)c(Cl)c(Cl)c21
- outcome [9]: inactive

Structure (SMILES): COCCOCCOCCO
- outcome [7]: inactive
- outcome [8]: inactive
- outcome [9]: inactive

Structure (SMILES): C=CC(C)(O)CCC=C(C)C (stereo not given)
- outcome [1]: inactive
- outcome [2]: inactive
- AC50 [3]: 0.003 µM (active)
- outcome [4]: inactive
- outcome [5]: inactive
- outcome [6]: inactive
- outcome [9]: inactive

Structure (SMILES): CC(C)CCCCCCc1ccc(OCCOCCO)cc1
- outcome [10]: inactive
- outcome [9]: inactive

Structure (SMILES): O=CN1CCOCC1
- outcome [1]: inactive
- outcome [2]: inactive
- outcome [3]: inactive
- outcome [4]: inactive
- outcome [5]: inactive
- outcome [6]: inactive

Structure (SMILES): CC(CN=Cc1ccccc1O)N=Cc1ccccc1O (stereo not given)
- outcome [1]: inactive
- outcome [2]: inactive
- outcome [3]: inactive
- outcome [4]: inactive
- AC50 [5]: 15 µM (active)
- outcome [6]: inactive

Structure (SMILES): Nc1ccc(N)c2c1C(=O)c1ccccc1C2=O
- AC50 [9]: 52 µM (active)

Structure (SMILES): FC(F)(F)COCC(F)(F)F
- outcome [7]: inactive
- outcome [8]: inactive
